According to PubChem BioAssay (NCI):
Compounds without any hit were thinned out: in the full panel of roughly 83,000, 20% have a hit.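 Single-dose data. Exposure time 48 hours. Values below 10 considered active.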 Active and inactive are the calls of the source.

The compounds below were run on SNB-19 CNS (assay: NCI-60 one-dose screen, 48 h (100 = growth as untreated, 0 = no growth, -100 = all killed)). Conditions: 10 µM unless noted.

Structure (SMILES) | growth
CCN1CCN(/C(=N\c2sc(-c3ccccc3)nc2-c2ccccc2)c2ccccc2)CC1 | 84.8% (inactive)
CCCCN1C(=O)/C(=c2\sc3n(c2=O)C2C(NN=3)N(CC)C(=O)N2CC)c2cc(Cl)ccc21 (centres undefined) | 90.8% (inactive)
O=C1C2=C(C(=O)c3c(O)cccc31)C(c1ccco1)c1sc(=O)[nH]c1S2 (centres undefined) | 13.6% (inactive)
COc1cc(/C=C/C(=O)c2ccc(C(F)(F)F)cc2)ccc1Oc1nc(NCCO)nc(N2CCOCC2)n1 | 87.6% (inactive)
OC1CCN(CCCOc2c3ccc(Cl)cc3nc3c2oc2ccc(Cl)cc23)CC1 | 29.5% (inactive)
Nc1c(C(=O)Nc2ccc(Cl)cc2)sc2nc(-c3cnccn3)cc(-c3cccs3)c12 | 49.1% (inactive)
O=C(N/N=C/c1ccc([N+](=O)[O-])o1)c1[nH]c2ccc(Br)cc2c1-c1ccccc1 | 22% (inactive)
Cc1ccc(-c2nc(C(Cl)Cl)nc3cc(-c4ccccc4)nn23)cc1 | 14.8% (inactive)
CCOC(=O)c1c(NC(=O)c2cccc(C(F)(F)F)c2)sc2cc(O)ccc12 | 96% (inactive)
OC1CCN(CCCOc2c3ccccc3nc3c2oc2ccccc23)CC1 | 0.345% (active)
COc1ccc(C(=O)/C=C/c2ccc(OCc3ccc(Cl)cc3)c(OC)c2)cc1OC | 72.3% (inactive)
CN(C)CCCNc1c2ccccc2nc2c1oc1ccc(Cl)cc12 | 43.3% (inactive)
COc1ccc(NC2=CC(=O)C(C)=C(C)C2=O)cc1 | 99.2% (inactive)
COc1ccc(-n2c(SCC(=O)Nc3ccc(-c4nc5ccccc5[nH]4)cc3)nc3ccccc3c2=O)cc1 | 20.9% (inactive)
C/C(=N\NC(N)=O)c1c(O)sc(=O)[nH]c1=O | 93.2% (inactive)
OC1CCN(CCCOc2c3ccc(Cl)cc3nc3c2oc2ccccc23)CC1 | 6.3% (active)
NS(=O)(=O)c1ccc(Nc2nc(Nc3ccccc3)nc(-n3nc(-c4ccccc4)cc3-c3ccccc3)n2)cc1 | 50.1% (inactive)
COc1cc(OC)c(C2C(Cl)C(=O)N2Nc2ncnc3ccccc23)cc1OC (centres undefined) | 98.9% (inactive)
CN(C)CCCOc1c2ccc(Cl)cc2nc2c1oc1ccc(Cl)cc12 | 24.5% (inactive)
Cc1[nH]nc2ncc(C#Cc3cncc(C(=O)Nc4ccc(CN5CCN(C)CC5)c(C(F)(F)F)c4)c3)cc12 | 50.5% (inactive)

Structure (SMILES) | growth
CC1=C(C)C(=O)C(Nc2cccc(C(F)(F)F)c2)=C(Cl)C1=O | 92.4% (inactive)
Cn1cc(-c2cc(N)n3nc(-c4cn(C)c5ccc(Br)cc45)cc3n2)c2cc(Br)ccc21 | 104% (inactive)
O=c1[nH]c2ccc(Cl)cc2cc1CSc1ccccc1Nc1nccc(-c2ccc(Cl)cc2)n1 | 95% (inactive)
COc1ccc(-c2nc3ccc(-c4nnc(SCC(=O)Nc5ccc(C(=O)/C=C/c6ccccc6)cc5)o4)cc3[nH]2)cc1OC | 107% (inactive)
N#Cc1nc(-c2ccccc2)oc1S(=O)(=O)N1CCN(CCc2ccccn2)CC1 | 97.7% (inactive)
CN1CCN(Cc2ccc(NC(=O)c3cncc(C#Cc4cnc5[nH]ncc5c4)c3)cc2C(F)(F)F)CC1 | 59.3% (inactive)
COc1cc(/C=C/C(=O)c2ccc(F)cc2)ccc1Oc1nc(NCCO)nc(N2CCOCC2)n1 | 69.4% (inactive)
Clc1ccc2c(OCCCN3CCOCC3)c3oc4ccccc4c3nc2c1 | 41.9% (inactive)
O=C(c1ccc(O)cc1)C1[C@H](c2ccc(Cl)cc2)[C@@H](c2ccccc2)NC12C(=O)Nc1ccc(Cl)cc12 (some centres undefined) | 63% (inactive)
Nc1cc(-c2c[nH]c3ccccc23)nc2cc(-c3c[nH]c4ccccc34)nn12 | 86.2% (inactive)
Oc1c(Cl)cc(Cl)c2ccc(CN3CCCCC3)nc12 | 44.1% (inactive)
CN(C)CCCOc1c2ccc(Cl)cc2nc2c1oc1ccccc12 | 5.62% (active)
CS(=O)(=O)c1ccc(-c2nc3ccccn3c2/C=N/Nc2nc(-c3ccc(Br)cc3)cs2)cc1 | 103% (inactive)
C=CCn1c(SCC(=O)c2ccc(Br)cc2)nnc1-c1c[nH]c2ccccc12 | 100% (inactive)
COc1cc(/C=C/C(=O)c2ccccc2)ccc1Oc1nc(NCCO)nc(N2CCOCC2)n1 | 97.8% (inactive)
COC1CCN(Cc2ccc3c(NNC(=O)c4cnccn4)nc4cc(F)ccc4n23)C1 (centres undefined) | 36.1% (inactive)
CC(C)NC(=O)c1cc(-c2ccc(NC(=O)Nc3ccc(N4CCOCC4)c(C(F)(F)F)c3)cc2)nc2cccnc12 | 62.6% (inactive)
O=C(N/N=C/c1ccco1)c1[nH]c2ccc(Br)cc2c1-c1ccccc1 | 41.4% (inactive)
O=C(CSc1nccc(=O)[nH]1)Nc1ccc(-c2nc3ccccc3[nH]2)cc1 | 103% (inactive)
